# Data as given in PubChem BioAssay (NCATS).
# Values joined by “and” are separate entries in the source; they are usually repeats but may differ in a detail not shown here. Equal values may be shown once. Values without a mark were called inactive. Records with an inconclusive call do not appear. Active and inactive are the calls of the source. Unless noted, calls follow the shape of the dose curve; as a rule, active = well fitted curve in either direction with a large enough effect (not every such curve was filed as active); inconclusive = small, poorly fitted or top-dose-only effect, or another doubt; inactive = flat fitted curve, though single readings scatter.
# Key:
# [1] = AP1 Signaling Pathway (AID 357); conditions: ME-180 AP-1-bla reporter, EGF-induced, beta-lactamase ratio, 5 h;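 also: ME-180 reporter cells stimulated with EGF at its EC50 level; % is scaled to controls: 0 for no effect and ±100 for the full control effect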
# Summary of the method: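 First, ME-180 AP-1-bla cells were cultured overnight at 37 °C in low-serum Opti-MEM. Next, titrated compounds with EC50 EGF were incubated 5 hours. Finally, CCF4 was added for 2.5 hours and the 460/530 nm ratio recorded.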
# [2] = target: Cytochrome P450 1A2 (Homo sapiens) (UniProt P05177); experiment: p450-cyp1a2 (AID 410; calls by dose curve; also: potency is read from the fitted curve at half-maximal effect;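 as to activity change, negative = inhibition: -100% = full effect of reference inhibitor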)
# Summary of the method: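 20nM CYP1A2, 100uM Luciferin-ME (=Km), 100mM KPO4; cpd 10 min RT; +NADPH regen, 60 min RT; stop/detect 20 min; luminescence. Normalized to furafylline 57 uM = full inhibition.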
# [3] = NFAT Signaling Pathway (AID 444); conditions: Jurkat NFAT-bla M1, carbachol, beta-lactamase ratio, 5 h;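 also: carbachol stimulus at about its EC50 of 1 µM final; % is scaled to controls: 0 for no effect and ±100 for the full control effect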
# Summary of the method: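 Jurkat cells carrying an NFAT-driven β-lactamase reporter and co-transfected muscarinic M1 receptor were treated with compound plus carbachol (1 uM final, an EC50 level) for 5 h at 37 °C. CCF4 loading followed for 1 h at RT; 460/530 nm ratio gave %activity.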
# [4] = Stat Signaling Pathway (AID 446); conditions: ME-180 (cervical carcinoma) SIE beta-lactamase reporter, IL-6 stimulated, 5 h;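 also: ME-180 cervical cancer cells given 40 pM IL-6 alongside compound; SIE-controlled beta-lactamase reporter measured as 460/530 nm FRET emission ratio; % is scaled to controls: 0 for no effect and ±100 for the full control effect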
# Summary of the method: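 Normalization used AC90 stimulation (300 pM IL-6) and AC90 inhibition (125 nM pan-JAK inhibitor at 40 pM IL-6). The underlying signal is SIE-driven beta-lactamase in ME-180 cells after 5 h IL-6 exposure with compound.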
# [5] = target: Glucocorticoid receptor (Homo sapiens) (UniProt P04150); experiment: GR-GFP Redistribution (AID 450;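 active = compounds whose dose series gives a full or clear partial fitted curve of increased nuclear translocation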; also: potency is read from the fitted curve at half-maximal effect); conditions: U2OS GR-GFP nuclear translocation, laser cytometry, 2 h
# [6] = target: Glucocorticoid receptor (Homo sapiens) (UniProt P04150); experiment: GR-EFC Redistribution (AID 451; calls by dose curve; also: potency is read from the fitted curve at half-maximal effect); conditions: CHO-K1 GR-EFC translocation, beta-gal luminescence, 2 h
# Summary of the method: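 CHO-K1 cells stably expressing nuclear-localized β-gal enzyme acceptor and GR fused C-terminally to the enzyme donor fragment; ligand-driven nuclear translocation restores β-gal by complementation. Compounds titrated up to 46 uM final, 2 h at 37 °C; luminescence read.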
# [7] = target: Mitogen-activated protein kinase 10 (Mus musculus) (UniProt Q61831); experiment: JNK3 AlphaScreen Assay (AID 530);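 also: kinase came from lysate of stimulated human HepG2 cells; signal reports phosphorylation of biotinylated GST-cJun 1-79 at Ser73 with 10 µM ATP; % is scaled to controls: 0 for no effect and ±100 for the full control effect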
# Summary of the method: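 Biotinylated GST-cJun(1-79) served as substrate for JNK3 in HepG2 lysates stimulated with IL-1beta and TNF-alpha. ATP was 10 uM final, pH 7.6. Ser73 phosphorylation was quantified by AlphaScreen (680 nm excitation).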
# [8] = target: 3',5'-cyclic-AMP phosphodiesterase 4B (Homo sapiens) (UniProt Q07343); experiment: qHTS Assay for Inhibitors of PDE-IV (AID 607; active = well fitted activation curve with a large enough effect in the main read-out, with a control signal flat, not every such curve was filed as active; also: % of control where 0% means no effect)
# Summary of the method: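 HEK293 ACTOne cells with CNG channel (1000/well), endogenous PDE4; membrane potential dye, compounds up to 22.9 uM final. Fluorescence Ex 535/Em 590; RO 20-1724 (100 uM final) as reference.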
# [9] = target: Cytochrome P450 3A4 (Homo sapiens) (UniProt P08684); experiment: qHTS Assay for Inhibitors and Substrates of Cytochrome P450 3A4 (AID 884; active = well fitted inhibition curve with a large enough effect; also: % is scaled to controls: 0 for no effect and ±100 for the full control effect; nearly all actives have a fitted effect of over 50% in size)
# Summary of the method: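 Luminescent readout of luciferin produced by CYP3A4 (20 nM) dealkylation of Luciferin-PPXE, 25 uM (its KM). NADPH-driven reaction ran 60 min at RT after 10 min compound preincubation; data scaled to 57 uM ketoconazole as 100% inhibition.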
# [10] = at 7.69 µM (top of the series) unless noted
# Chain of 3',5'-cyclic-AMP phosphodiesterase 4B (Homo sapiens) (Q07343 whole entry, looked up): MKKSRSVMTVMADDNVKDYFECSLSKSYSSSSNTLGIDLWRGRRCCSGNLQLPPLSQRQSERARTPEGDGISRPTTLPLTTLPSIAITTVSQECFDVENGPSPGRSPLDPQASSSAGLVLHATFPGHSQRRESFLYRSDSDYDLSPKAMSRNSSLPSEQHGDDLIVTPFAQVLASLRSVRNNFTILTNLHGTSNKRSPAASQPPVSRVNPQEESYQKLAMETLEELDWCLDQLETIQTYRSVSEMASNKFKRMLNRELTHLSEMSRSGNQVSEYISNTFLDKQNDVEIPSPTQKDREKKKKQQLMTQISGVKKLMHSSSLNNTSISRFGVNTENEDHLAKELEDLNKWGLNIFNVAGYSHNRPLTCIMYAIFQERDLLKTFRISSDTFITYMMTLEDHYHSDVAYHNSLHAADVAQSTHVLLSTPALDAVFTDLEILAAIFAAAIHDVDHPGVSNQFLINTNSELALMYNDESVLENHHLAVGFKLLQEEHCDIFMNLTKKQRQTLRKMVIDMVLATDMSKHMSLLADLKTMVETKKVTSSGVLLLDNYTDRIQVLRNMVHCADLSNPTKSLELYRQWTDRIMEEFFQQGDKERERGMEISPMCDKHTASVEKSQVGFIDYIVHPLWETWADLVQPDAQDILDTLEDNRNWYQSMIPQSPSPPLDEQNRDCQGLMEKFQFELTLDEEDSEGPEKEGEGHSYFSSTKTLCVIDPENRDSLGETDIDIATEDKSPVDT
# Chain of Cytochrome P450 1A2 (Homo sapiens) (P05177 whole entry, looked up): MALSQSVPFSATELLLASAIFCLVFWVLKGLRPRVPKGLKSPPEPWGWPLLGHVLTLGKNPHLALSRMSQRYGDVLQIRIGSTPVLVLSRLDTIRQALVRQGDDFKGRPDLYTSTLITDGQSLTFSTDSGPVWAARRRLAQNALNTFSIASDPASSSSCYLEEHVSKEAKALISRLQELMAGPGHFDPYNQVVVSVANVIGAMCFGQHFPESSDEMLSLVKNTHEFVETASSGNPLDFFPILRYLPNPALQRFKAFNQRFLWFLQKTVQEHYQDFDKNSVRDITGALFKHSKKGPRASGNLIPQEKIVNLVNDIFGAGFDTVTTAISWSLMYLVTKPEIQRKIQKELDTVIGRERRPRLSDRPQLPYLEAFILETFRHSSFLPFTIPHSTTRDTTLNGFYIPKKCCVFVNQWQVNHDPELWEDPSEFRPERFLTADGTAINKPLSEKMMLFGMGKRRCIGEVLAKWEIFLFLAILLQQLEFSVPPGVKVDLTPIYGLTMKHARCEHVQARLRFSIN
# Chain of Glucocorticoid receptor (Homo sapiens) (P04150 whole entry, looked up, the tested form may be a part): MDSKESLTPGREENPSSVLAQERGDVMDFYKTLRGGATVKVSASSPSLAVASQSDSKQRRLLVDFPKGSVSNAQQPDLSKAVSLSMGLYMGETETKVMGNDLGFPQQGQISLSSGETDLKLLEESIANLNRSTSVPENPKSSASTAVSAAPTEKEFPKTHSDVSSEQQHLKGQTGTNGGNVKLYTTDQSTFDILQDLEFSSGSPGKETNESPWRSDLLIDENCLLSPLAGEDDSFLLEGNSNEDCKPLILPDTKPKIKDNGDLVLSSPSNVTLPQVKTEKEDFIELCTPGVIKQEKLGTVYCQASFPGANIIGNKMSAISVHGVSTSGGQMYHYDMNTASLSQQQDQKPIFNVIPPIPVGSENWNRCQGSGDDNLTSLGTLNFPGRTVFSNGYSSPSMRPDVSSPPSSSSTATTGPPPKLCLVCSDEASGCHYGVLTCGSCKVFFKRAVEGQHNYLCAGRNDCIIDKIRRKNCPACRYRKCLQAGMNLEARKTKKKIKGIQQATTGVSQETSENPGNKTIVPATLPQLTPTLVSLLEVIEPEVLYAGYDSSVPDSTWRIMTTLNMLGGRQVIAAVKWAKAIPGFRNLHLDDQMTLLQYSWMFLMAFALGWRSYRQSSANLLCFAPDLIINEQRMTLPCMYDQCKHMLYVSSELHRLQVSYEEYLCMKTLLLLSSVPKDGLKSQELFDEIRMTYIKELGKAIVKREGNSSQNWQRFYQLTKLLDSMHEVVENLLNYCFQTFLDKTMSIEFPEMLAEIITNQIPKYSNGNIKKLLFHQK
# Chain of Cytochrome P450 3A4 (Homo sapiens) (P08684 whole entry, looked up): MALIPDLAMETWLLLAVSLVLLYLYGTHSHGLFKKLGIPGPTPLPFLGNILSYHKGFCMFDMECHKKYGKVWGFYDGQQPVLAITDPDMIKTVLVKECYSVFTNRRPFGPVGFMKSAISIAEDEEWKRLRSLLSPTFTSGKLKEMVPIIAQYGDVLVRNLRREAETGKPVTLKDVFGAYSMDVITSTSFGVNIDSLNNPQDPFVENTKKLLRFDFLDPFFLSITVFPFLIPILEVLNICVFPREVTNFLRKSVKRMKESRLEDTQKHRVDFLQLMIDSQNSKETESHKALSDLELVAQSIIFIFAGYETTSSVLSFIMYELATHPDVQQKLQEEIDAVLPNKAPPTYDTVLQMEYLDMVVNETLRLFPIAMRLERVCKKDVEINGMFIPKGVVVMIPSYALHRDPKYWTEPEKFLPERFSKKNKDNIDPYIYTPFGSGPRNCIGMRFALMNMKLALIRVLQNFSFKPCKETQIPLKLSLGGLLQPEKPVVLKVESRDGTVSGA
compound,measurement,setting,value
O=C(O)[C@H]1CCN1,"activity change, negative = inhibition",[1]; [10],-3.07% [at 38 µM]
same,Potency,[2],inactive
same,"activity change, negative = inhibition",[3]; [10],0.684% [at 38 µM]
same,"activity, negative = inhibition",[4]; [10],3.4% [at 38 µM]
same,Potency,[5],> 46 µM
same,Potency,[6],> 46 µM
same,Potency,[7],inactive
same,outcome,[8],inactive
same,Potency,[9],inactive
CN(C)CCC(C#N)(c1ccccc1)c1ccccc1,"activity change, negative = inhibition",[1]; [10],6.93%
same,"activity, negative = inhibition",[4]; [10],6.64%
same,Potency,[5],> 46 µM
same,Potency,[6],> 9.22 µM
same,"activity change, negative = inhibition",[7],2.05% [at 11.4 µM]
same,outcome,[8],inactive
CCc1ccc(CCN2CCCCC2)nc1,"activity change, negative = inhibition",[1]; [10],15.5%
same,"activity change, negative = inhibition",[3]; [10],-21.3%
same,Potency,[5],> 46 µM
same,Potency,[6],> 9.22 µM
same,"activity change, negative = inhibition",[7],1.06% [at 11.4 µM]
same,outcome,[8],inactive
NNc1c(C(N)=O)c2c(N)ncnc2n1[C@@H]1O[C@H](CO)[C@@H](O)[C@@H]1O,"activity change, negative = inhibition",[2],-11.2% [at 2.29 µM]
same,"activity change, negative = inhibition",[3]; [10],6.43%
same,Potency,[5],> 46 µM
same,Potency,[6],> 9.22 µM
same,"activity change, negative = inhibition",[7],-2.85% [at 11.4 µM]
same,outcome,[8],inactive
COc1ccc(C[C@@H]2NC[C@H](O)[C@@H]2OC(C)=O)cc1,"activity change, negative = inhibition",[1]; [10],-118% [at 17.2 µM] (active)
same,Potency,[2],inactive
same,"activity change, negative = inhibition",[3]; [10],-130% [at 17.2 µM] (active)
same,"activity, negative = inhibition",[4]; [10],-101% [at 17.2 µM] (active)
same,Potency,[5],> 20.6 µM
same,Potency,[6],> 20.6 µM
same,Potency,[7],inactive
same,outcome,[8],inactive
Nc1ccccc1O.O.O=C(O)[C@H]1[O][Sb][O][C@H]1C(=O)O,"activity change, negative = inhibition",[2],-23.1% [at 2.29 µM]
same,"activity change, negative = inhibition",[3]; [10],-17.5%
same,"activity, negative = inhibition",[4]; [10],8.88%
same,Potency,[5],> 46 µM
same,Potency,[6],> 9.22 µM
same,"activity change, negative = inhibition",[7],-2.79% [at 11.4 µM]
same,outcome,[8],inactive
O=C(O)c1cc[c]([Hg][S]c2ncnc3nc[nH]c23)cc1,Potency,[2],0.316 µM (active)
same,"activity, negative = inhibition",[4]; [10],-16.1%
same,Potency,[5],> 46 µM
same,Potency,[6],> 9.22 µM
same,"activity change, negative = inhibition",[7],3.39% [at 11.4 µM]
same,outcome,[8],inactive
O=C(c1ccccc1)[C@H]1[C@H](c2ccccc2[N+](=O)[O-])N1C1CCCCC1 (stereo not given in full),Potency,[2],0.631 µM (active)
same,Potency,[5],> 46 µM
same,Potency,[6],> 9.22 µM
same,"activity change, negative = inhibition",[7],-6.49% [at 11.4 µM]
same,outcome,[8],inactive
C[C@@H](Cc1ccc(O)cc1)NC[C@@H](O)c1cc(O)cc(O)c1,"activity change, negative = inhibition",[1]; at 17.2 µM (top of the series),-20.6%
same,"activity change, negative = inhibition",[1]; at 38 µM (top of the series),-23%
same,Potency,[2],inactive
same,"activity change, negative = inhibition",[3]; at 17.2 µM (top of the series),-2.14%
same,"activity change, negative = inhibition",[3]; at 38 µM (top of the series),-6.03%
same,"activity, negative = inhibition",[4]; at 17.2 µM (top of the series),-8.37%
same,"activity, negative = inhibition",[4]; at 38 µM (top of the series),-28.1%
same,Potency,[5],> 46 µM and > 20.6 µM
same,Potency,[6],> 46 µM and > 20.6 µM
same,Potency,[7],inactive
same,outcome,[8],inactive
COC1=C(C)C(=O)c2c(c(COC(N)=O)c3n2C[C@@H]2[C@@H]3N2C)C1=O (stereo not given in full),Potency,[5],> 46 µM
same,Potency,[6],> 9.22 µM
same,"activity change, negative = inhibition",[7],-0.1% [at 11.4 µM]
same,outcome,[8],inactive
CC[C@]1(OC(=O)CN)C(=O)OCc2c1cc1n(c2=O)Cc2cc3ccccc3nc2-1,"activity change, negative = inhibition",[2],-17.6% [at 2.29 µM]
same,Potency,[5],> 46 µM
same,Potency,[6],> 9.22 µM
same,"activity change, negative = inhibition",[7],-1.42% [at 11.4 µM]
same,outcome,[8],inactive
CC[C@@H]1CN2CCc3cc(OC)c(OC)cc3[C@H]2C[C@@H]1C[C@@H]1NCCc2cc(O)c(OC)cc21,"activity change, negative = inhibition",[1]; [10],-117% [at 17.2 µM] (active)
same,Potency,[2],inactive
same,"activity change, negative = inhibition",[3]; [10],-126% [at 17.2 µM] (active)
same,"activity, negative = inhibition",[4]; [10],-100% [at 17.2 µM] (active)
same,Potency,[5],> 20.6 µM
same,Potency,[6],> 20.6 µM
same,Potency,[7],inactive
C[C@@H]1O[C@@H](O[C@H]2C[C@@H](O)[C@@]3(CO)[C@H]4[C@H](O)C[C@]5(C)[C@@H](C6=CC(=O)OC6)CC[C@]5(O)[C@H]4CC[C@@]3(O)C2)[C@@H](O)[C@H](O)[C@H]1O,"activity change, negative = inhibition",[3]; [10],-104% (active)
same,"activity, negative = inhibition",[4]; [10],-4.36%
same,"activity change, negative = inhibition",[7],-1.14% [at 11.4 µM]
same,outcome,[8],inactive
O=[As](O)(O)c1ccc(Cc2ccc([As](=O)(O)O)cc2)cc1,"activity change, negative = inhibition",[3]; [10],-132% (active)
same,"activity, negative = inhibition",[4]; [10],-5.31%
same,Potency,[5],> 46 µM
same,Potency,[6],> 9.22 µM
same,"activity change, negative = inhibition",[7],-5.31% [at 11.4 µM]
same,outcome,[8],inactive
ClCC[N+]12CC[N+](CCCl)(CC1)C2 (tested in a mixture with another compound),"activity change, negative = inhibition",[1]; [10],1.69%
same,"activity change, negative = inhibition",[3]; [10],-23.8%
same,"activity, negative = inhibition",[4]; [10],3.41%
same,"activity change, negative = inhibition",[7],2.18% [at 11.4 µM]
same,outcome,[8],inactive
C[C@@H]1[C@H]2C=C[C@@H]1[C@@H](c1c3ccc(=O)c(O)c-3oc3c(O)c(O)ccc13)[C@@H]2C(=O)O,"activity change, negative = inhibition",[1]; [10],-14.3%
same,"activity change, negative = inhibition",[3]; [10],3.07%
same,Potency,[5],> 46 µM
same,Potency,[6],> 9.22 µM
same,outcome,[8],inactive
